Source: the supplement of paper PMC11732987, “Enantioselective OTUD7B fragment discovery through chemoproteomics screening and high-throughput optimisation” (Communications Chemistry, 2025)

Key:
Experiment in all cases: log2 ratio of Biotin-Ahx-Ub-VS probe labelling (fragment/DMSO); higher = less target engagement (more negative = stronger competition), active = hit call of the paper (q ≤ 0.05, log2 ratio ≤ -1)
Settings in all cases: compound concentration: 200 uM; treatment time: 3 h
USP34 = USP34 (UniProt Q70CQ2)
Chain of USP34 (Q70CQ2 whole entry, the tested form may be a part): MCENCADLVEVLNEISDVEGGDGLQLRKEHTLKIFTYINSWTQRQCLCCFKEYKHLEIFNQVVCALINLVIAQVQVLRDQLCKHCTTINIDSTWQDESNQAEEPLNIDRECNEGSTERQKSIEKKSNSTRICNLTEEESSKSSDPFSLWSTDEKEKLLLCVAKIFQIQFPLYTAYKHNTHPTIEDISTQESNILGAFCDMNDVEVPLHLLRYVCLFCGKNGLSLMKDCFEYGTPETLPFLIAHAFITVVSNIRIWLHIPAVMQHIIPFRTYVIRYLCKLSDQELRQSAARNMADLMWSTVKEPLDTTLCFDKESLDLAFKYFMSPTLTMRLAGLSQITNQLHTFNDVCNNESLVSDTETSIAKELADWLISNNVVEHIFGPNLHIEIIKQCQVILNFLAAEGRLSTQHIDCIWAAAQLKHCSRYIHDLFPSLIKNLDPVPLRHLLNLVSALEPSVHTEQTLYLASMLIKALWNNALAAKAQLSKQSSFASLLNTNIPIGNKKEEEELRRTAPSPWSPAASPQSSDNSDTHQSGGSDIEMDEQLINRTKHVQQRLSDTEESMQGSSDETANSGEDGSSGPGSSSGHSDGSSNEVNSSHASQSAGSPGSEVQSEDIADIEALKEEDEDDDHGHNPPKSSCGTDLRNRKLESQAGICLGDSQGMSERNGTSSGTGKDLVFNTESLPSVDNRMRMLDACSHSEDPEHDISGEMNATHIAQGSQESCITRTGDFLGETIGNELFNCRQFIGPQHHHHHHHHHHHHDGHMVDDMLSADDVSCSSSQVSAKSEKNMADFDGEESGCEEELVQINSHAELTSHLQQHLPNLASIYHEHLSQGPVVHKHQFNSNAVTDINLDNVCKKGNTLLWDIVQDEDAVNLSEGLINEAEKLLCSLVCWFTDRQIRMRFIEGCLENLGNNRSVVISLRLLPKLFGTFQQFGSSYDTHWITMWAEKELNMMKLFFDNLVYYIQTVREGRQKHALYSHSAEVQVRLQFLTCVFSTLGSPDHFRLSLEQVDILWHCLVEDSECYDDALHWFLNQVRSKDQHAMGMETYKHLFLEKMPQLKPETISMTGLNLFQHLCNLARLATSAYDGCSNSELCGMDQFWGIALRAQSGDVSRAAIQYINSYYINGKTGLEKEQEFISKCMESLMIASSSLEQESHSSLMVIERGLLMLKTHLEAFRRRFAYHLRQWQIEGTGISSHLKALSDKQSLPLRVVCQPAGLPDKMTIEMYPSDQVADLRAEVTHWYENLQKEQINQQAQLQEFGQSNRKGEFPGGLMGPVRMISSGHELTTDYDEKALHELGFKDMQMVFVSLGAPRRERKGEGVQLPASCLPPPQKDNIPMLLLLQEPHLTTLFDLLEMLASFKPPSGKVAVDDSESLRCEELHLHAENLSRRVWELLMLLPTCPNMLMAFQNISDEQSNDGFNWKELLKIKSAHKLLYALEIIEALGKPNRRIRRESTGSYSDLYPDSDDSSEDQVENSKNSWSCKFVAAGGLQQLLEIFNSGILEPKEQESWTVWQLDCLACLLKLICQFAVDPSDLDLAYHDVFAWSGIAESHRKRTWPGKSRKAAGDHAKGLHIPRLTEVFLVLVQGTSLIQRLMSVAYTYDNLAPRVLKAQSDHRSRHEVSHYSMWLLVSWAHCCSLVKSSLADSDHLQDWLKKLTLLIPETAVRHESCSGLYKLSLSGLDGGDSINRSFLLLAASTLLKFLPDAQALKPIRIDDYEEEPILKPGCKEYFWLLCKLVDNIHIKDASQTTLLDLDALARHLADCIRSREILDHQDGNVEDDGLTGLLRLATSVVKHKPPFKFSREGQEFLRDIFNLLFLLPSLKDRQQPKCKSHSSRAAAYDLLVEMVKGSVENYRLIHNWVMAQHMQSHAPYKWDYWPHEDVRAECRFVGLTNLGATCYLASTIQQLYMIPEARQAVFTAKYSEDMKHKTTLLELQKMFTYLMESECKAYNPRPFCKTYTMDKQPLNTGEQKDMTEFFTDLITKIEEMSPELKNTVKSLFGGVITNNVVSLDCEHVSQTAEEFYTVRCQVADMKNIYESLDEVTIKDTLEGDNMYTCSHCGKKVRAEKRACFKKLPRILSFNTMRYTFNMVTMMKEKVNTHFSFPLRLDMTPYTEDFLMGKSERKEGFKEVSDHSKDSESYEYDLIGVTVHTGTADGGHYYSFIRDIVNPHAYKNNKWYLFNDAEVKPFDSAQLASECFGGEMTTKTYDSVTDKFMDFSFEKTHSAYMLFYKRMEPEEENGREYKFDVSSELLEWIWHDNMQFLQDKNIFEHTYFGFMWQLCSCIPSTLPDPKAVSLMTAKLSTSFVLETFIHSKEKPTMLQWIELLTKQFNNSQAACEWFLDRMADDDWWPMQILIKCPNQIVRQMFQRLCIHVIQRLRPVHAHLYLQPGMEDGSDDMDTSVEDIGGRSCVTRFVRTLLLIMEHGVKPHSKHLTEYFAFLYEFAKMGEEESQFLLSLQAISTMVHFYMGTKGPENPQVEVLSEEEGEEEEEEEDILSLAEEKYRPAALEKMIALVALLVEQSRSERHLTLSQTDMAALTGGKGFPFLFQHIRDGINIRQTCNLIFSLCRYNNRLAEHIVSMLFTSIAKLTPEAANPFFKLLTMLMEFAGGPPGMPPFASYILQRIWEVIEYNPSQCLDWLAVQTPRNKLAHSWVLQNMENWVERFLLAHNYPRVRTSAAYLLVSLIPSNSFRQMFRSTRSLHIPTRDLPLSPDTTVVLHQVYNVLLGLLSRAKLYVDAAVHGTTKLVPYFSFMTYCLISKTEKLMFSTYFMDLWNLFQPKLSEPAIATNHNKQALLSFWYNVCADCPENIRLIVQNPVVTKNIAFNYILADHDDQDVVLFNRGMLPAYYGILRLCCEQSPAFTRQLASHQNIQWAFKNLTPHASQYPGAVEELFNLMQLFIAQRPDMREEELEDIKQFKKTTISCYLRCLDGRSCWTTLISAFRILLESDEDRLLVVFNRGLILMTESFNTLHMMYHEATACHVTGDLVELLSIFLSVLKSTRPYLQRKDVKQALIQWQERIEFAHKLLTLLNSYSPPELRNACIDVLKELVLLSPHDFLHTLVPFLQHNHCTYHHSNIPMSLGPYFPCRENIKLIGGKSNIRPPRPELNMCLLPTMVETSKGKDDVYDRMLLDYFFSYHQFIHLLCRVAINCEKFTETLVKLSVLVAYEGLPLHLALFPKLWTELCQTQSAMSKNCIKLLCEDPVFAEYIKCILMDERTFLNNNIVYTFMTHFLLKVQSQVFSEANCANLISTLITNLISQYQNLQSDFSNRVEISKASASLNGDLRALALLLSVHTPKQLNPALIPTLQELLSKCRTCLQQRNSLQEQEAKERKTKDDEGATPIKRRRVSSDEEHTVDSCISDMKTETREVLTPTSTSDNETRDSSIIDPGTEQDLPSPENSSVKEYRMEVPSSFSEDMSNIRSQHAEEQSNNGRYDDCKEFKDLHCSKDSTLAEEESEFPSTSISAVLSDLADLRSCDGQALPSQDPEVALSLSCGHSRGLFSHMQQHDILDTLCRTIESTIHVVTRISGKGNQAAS
In short: (§1)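 HEK293T lysate (495 µg per sample, in Tris/CHAPS/IGEPAL buffer with protease inhibitors) was treated in triplicate with fragment at 200 µM or with DMSO for 3 h. It was then treated with Biotin-Ahx-Ub-VS (0.5 µM final) for 1 h. Labelled DUBs were NeutrAvidin-enriched, digested with LysC and trypsin, and run by diaPASEF LC-MS/MS. Spectronaut label-free quantities were global-median-normalised. Values are average log2 ratios fragment/DMSO by unpaired t-test, using proteins with ≥2 unique peptides.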

USP36 = target: T1, USP36 (UniProt Q9P275)
T1 sequence (whole entry): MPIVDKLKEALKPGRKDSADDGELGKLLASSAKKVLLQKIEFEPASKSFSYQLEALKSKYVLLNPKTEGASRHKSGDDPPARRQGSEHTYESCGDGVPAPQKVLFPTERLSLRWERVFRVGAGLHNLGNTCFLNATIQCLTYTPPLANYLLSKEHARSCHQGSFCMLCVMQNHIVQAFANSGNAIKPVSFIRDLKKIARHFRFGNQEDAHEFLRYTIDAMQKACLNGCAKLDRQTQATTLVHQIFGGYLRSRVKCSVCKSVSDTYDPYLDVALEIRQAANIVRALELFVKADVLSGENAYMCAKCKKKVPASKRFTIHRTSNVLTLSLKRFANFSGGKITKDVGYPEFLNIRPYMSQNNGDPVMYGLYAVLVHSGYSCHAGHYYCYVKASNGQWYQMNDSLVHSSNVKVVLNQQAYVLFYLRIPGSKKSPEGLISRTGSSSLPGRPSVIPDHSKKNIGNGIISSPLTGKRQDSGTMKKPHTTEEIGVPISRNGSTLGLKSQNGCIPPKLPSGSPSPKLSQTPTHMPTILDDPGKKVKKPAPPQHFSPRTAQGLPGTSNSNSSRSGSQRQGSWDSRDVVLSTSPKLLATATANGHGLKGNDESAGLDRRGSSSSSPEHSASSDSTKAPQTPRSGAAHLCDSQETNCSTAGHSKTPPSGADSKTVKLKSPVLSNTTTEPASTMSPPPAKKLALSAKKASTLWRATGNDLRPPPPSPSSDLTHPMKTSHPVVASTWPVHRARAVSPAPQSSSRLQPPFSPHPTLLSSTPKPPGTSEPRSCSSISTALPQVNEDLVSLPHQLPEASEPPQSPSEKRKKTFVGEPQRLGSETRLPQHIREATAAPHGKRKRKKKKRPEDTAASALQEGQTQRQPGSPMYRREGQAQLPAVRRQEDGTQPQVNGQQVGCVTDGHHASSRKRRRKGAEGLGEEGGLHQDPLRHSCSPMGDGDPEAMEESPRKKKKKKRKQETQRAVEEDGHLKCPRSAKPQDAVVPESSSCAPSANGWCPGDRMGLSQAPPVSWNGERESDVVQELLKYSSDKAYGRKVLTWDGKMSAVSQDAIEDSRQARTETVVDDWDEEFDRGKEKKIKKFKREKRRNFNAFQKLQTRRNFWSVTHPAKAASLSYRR
In short: as §1

USP38 = target: T2, USP38 (UniProt Q8NB14)
T2 sequence (whole entry): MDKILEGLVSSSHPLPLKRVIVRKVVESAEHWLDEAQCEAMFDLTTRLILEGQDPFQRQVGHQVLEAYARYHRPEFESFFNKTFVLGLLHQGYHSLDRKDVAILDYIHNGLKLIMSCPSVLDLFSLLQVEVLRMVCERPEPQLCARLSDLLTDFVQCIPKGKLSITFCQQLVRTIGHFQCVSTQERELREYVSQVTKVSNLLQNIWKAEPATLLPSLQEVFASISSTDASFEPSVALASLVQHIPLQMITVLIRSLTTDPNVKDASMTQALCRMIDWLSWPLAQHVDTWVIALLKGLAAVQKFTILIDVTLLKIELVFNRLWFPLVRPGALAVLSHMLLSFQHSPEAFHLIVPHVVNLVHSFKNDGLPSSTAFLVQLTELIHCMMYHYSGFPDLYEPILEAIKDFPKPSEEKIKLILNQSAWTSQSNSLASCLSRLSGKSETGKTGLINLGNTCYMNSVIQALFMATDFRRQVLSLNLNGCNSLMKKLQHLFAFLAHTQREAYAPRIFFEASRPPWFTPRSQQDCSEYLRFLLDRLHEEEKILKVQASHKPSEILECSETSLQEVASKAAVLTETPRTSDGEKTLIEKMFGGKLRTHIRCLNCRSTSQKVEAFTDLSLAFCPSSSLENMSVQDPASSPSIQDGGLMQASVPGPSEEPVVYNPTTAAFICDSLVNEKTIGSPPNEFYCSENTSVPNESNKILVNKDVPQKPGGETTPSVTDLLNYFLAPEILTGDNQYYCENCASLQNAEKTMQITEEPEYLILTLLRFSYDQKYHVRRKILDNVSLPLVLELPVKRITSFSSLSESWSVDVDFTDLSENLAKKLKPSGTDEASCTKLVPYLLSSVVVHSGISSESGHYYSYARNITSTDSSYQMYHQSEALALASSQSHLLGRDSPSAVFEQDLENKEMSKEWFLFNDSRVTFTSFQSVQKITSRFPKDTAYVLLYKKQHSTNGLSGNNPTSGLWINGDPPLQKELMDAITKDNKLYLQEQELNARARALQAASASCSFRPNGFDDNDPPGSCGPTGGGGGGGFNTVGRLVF
In short: as §1

USP39 = target: T3, USP39 (UniProt Q53GS9)
T3 sequence (whole entry): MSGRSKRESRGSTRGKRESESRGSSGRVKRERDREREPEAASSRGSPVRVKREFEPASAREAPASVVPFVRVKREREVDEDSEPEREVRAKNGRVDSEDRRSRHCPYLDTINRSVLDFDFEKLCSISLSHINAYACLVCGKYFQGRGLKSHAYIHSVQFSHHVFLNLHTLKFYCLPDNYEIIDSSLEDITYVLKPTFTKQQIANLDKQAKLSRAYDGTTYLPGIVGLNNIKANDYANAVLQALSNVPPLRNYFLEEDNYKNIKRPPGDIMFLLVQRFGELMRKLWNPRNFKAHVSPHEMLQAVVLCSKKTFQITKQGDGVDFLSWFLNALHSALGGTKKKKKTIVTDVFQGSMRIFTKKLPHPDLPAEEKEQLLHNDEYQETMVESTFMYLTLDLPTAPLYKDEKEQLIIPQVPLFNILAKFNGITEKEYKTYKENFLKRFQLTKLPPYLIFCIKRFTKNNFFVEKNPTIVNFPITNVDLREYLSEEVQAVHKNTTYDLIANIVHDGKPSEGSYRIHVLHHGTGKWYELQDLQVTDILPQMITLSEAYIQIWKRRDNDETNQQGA
In short: as §1

USP4 = target: T4, USP4 (UniProt Q13107)
T4 sequence (whole entry): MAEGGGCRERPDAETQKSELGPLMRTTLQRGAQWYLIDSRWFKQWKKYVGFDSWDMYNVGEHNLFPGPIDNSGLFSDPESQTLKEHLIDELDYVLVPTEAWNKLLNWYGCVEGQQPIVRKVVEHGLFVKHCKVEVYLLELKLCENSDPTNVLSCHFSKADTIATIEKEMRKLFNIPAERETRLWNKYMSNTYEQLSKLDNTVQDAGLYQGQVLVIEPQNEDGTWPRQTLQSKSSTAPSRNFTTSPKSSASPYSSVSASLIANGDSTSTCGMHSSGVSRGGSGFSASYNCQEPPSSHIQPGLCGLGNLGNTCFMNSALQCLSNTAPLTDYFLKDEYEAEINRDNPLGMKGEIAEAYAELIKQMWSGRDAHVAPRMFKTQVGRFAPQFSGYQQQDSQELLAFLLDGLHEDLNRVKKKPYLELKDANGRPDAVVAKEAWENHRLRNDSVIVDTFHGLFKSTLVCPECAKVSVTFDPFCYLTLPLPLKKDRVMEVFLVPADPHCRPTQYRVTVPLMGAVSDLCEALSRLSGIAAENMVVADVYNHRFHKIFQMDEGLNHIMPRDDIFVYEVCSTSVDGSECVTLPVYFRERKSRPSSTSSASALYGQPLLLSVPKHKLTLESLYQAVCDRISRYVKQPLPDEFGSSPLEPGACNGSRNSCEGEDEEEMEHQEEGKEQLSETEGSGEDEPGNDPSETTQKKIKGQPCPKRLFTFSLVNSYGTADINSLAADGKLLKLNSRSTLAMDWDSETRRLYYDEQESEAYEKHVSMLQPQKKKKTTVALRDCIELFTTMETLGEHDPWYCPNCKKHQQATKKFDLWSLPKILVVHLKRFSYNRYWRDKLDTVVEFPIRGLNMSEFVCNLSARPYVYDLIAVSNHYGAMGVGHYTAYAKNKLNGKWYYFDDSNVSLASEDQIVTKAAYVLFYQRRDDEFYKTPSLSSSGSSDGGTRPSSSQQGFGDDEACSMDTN
In short: as §1

Measured: log2 ratio of Biotin-Ahx-Ub-VS probe labelling

Cc1ccc2nnc(CNC(=O)CCl)n2c1
inactive: USP34 -0.0797 | USP36 -0.0909 | USP38 -0.0516 | USP39 -0.108 | USP4 0.17
